Assay outcomes (PubChem)
Hits are enriched below; roughly 0.53% of the tested compounds scored in any of these assays.
IL2 activator – IL-2 activation; IL-2 activation reporter assay, cell-based qHTS; stimulated with anti-CD3/CD4/CD28 beads; in transgenic mouse T cells; activation, % (series mostly up to about 46 µM); 360,000 compounds, 0.065% hits; in the data active = activation above about 50%; inconclusive = mostly about 30% to 49%; note: 0% is about no effect
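Unstimulated transgenic mouse T cells; 60-min compound exposure; bead-based TCR/CD4/CD28 stimulation; 18 h culture, 37 degrees C; dual fluorescence (EGFP, DsRed) plate cytometry.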
Vif-APOBEC3F blk – blocks the Vif interaction with APOBEC3F; HeLa A3F-eYFP + Vif (tagged APOBEC3F with the HIV-1 protein that degrades it), YFP fluorescence increase; Potency, µM (titrated, usually from 46.1 µM), for the others: at the top dose activity, negative = active; 390,000 compounds, 0.2% hits; note: potency is the fitted concentration of half-maximal effect; % of control where 0% means no effect; nearly all actives have a fitted effect of over 65% in size
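HeLa cells stably expressing Vif plus C-terminally eYFP-tagged A3F were seeded, incubated overnight at 37 deg C, dosed with compound, incubated overnight again at 37 deg C. Yellow fluorescence (Ex 488/Em 500-530) reported blocked Vif-mediated A3F-eYFP degradation.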
PKM2 act – increases activity of human pyruvate kinase M2 | purified PKM2, Kinase-Glo ATP luminescence, activation; response scale: 0% is enzyme alone, no compound | Potency, µM (doses to about 57.5 µM), without a hit: top-dose activation, hits mostly activators | P14618 | AID 1631 | 260,000 compounds, 0.34% hits; note: potency is the fitted concentration of half-maximal effect; % is set by controls: 0 for no effect and ±100 for the full control effect; nearly all actives have a fitted effect of over 55% in size
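Purified hPK-M2 (>95%) run at intermediate activity with 0.1 mM ADP and 0.5 mM PEP in 50 mM imidazole pH 7.2, KCl, MgCl2; 1 h room temperature. ATP formed read by Kinase-Glo luminescence; normalized to uninhibited and no-enzyme controls.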
Vif-A3G inh – inhibitors of Vif-APOBEC3G interaction; Q9HC16; HeLa A3G-eYFP + Vif (tagged APOBEC3G with the HIV-1 protein that degrades it), YFP fluorescence, overnight; Potency, µM (top dose mostly 46.1 µM), inactives show at the top dose activity, negative = active, actives largely listed as inhibitors; 410,000 compounds, 0.076% hits; AID 602310; note: potency is the fitted concentration of half-maximal effect; % is set by controls: 0 for no effect and ±100 for the full control effect; nearly all actives have a fitted effect of over 60% in size
Target sequence (Q9HC16 whole entry, looked up): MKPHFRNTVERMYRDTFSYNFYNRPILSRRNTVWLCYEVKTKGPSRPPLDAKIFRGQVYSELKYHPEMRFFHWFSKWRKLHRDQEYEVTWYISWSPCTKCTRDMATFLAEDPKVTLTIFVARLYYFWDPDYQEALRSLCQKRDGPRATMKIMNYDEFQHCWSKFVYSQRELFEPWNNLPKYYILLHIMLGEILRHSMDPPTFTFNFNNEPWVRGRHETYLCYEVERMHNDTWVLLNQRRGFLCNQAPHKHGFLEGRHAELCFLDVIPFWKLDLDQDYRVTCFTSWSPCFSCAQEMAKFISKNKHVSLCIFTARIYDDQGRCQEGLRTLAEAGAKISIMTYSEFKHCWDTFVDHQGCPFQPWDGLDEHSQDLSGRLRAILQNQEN
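Read-out is eYFP fluorescence (Ex 488/Em 500-530) from Vif-expressing HeLa A3G-eYFP cells; more signal means A3G escaped Vif-mediated degradation. Cells plated overnight, compound pinned in, incubated overnight at 37 deg C.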
Numbers without * were called inactive; u = inconclusive; x = not tested or not shown. Unless noted, calls come from the whole dose curve; as a rule, active = well fitted curve in the direction sought with a large enough effect; inconclusive = small, poorly fitted or top-dose-only effect, or another doubt; inactive = no such curve, though single readings can be large; an effect the other way counts as inactive or inconclusive.

SMILES	IL2 activator	Vif-APOBEC3F blk	PKM2 act	Vif-A3G inh
O=C(c1ccc(NS(=O)(=O)c2ccccc2)cc1)N1CCN(Cc2ccc3c(c2)OCO3)CC1	13.5	7.9%	12.6µM*	0.7%
CC(NC(=O)/C(C#N)=C/c1ccco1)c1ccccc1 (stereo unspecified)	-0.2	-6.4%	10.8%	-0.1%
CN1CCN2c3ccccc3CC3(C(=O)OC(C)(C)OC3=O)C2C1 (stereo unspecified)	x	x	x	4.2%
CCn1c(Cl)c(C=O)s/c1=N\S(=O)(=O)c1ccccc1	-1.3	u	15.8µM*	u
N#C/C(N=Nc1ccccc1O)=N\Nc1ccccc1O	-0.1	11.2µM*	x	u
CCc1cc(C(=O)OC)c(NC(=O)CC2Nc3cc(C)c(C)cc3NC2=O)s1 (stereo unspecified)	u	u	-1.6%	-0.1%
Cc1cc(NC(=O)Nc2nnc(N(C)Cc3ccccc3)s2)ccc1Br	x	u	x	12.6µM*
CN(C)c1ccc(CNC(=O)CN2C(=O)CCn3nc(-c4cn(C)c5ccccc45)cc32)cc1	x	0.4%	x	0.3%
N#C/C(=C\c1ccc(OCc2ccccc2)cc1)C(=O)Nc1nc2c(s1)CCN(Cc1ccccc1)C2	-1.2	u	-0.9%	1.2%
Cc1cc(-c2nnc(SCC(=O)Nc3nccs3)o2)no1	-1.5	-14.0%	15.8µM*	-6.3%
CCN1c2ccccc2NC2C1C(C(C)=O)C(=O)N2c1ccc(Cl)cc1 (stereo unspecified)	5.0	22.4µM*	11.1%	u
O=C1Nc2ccccc2C(=O)N2c3ccccc3NC(=O)C12 (stereo unspecified)	-0.3	x	x	-3.5%
COc1ccc(N2CCN(Cc3nc4c(c(=O)[nH]c(=O)n4C)n3Cc3ccccc3F)CC2)cc1	x	0.5%	x	2.1%
Cc1nn(CCC(=O)N2CCN(S(=O)(=O)c3ccc(Cl)cc3)CC2)c(C)c1C	0.1	-6.8%	22.4µM*	-3.6%
Cn1c(=O)n(C)c2cc(S(=O)(=O)Nc3ccccc3O)ccc21	0.8	2.4%	u	-1.7%
CCCCN(CCCC)S(=O)(=O)c1ccc(C(=O)Nc2sc3c(c2C(N)=O)CCN(CC)C3)cc1	x	28.2µM*	x	u
COC(=O)c1ccc(C(NC(=O)OCc2ccccc2)/C(I)=C/[C@@H](C)C(=O)NCc2ccc(C)o2)cc1 (stereo partly specified)	x	x	14.1µM*	x
Nc1c(C(=O)Nc2ccc(S(=O)(=O)N3CCCC3)cc2)sc2nc3cc4c(cc3cc12)CCC4	18.0	10µM*	2.6%	12.6µM*
Cc1ccc2c(c1)N(C)/C(=C/c1cccc[n+]1C)S2	0.1	11.2µM*	x	u
COc1ccc2c(c1)c1ncn(Cc3ccco3)c(=O)c1n2C	0.1	-1.5%	1.26µM*	-4.3%
CN(C)S(=O)(=O)c1ccc(C(=O)NCc2cccs2)cc1	-1.6	-14.3%	6.31µM*	0.0%
O=C(O)Cn1cc(/C=C/[N+](=O)[O-])c2ccccc21	1.0	-3.3%	8.8%	0.4%
Cn1c(SCc2cccnc2)nc2c(c1=O)SCC2	0.5	-4.8%	28.2µM*	2.1%
CN1C(=O)c2cccc(NCCCN3C(=O)c4ccccc4C3=O)c2C1=O	18.3	25.1µM*	3.4%	-0.5%
COc1ccc(CNC(=O)N2CCN(S(=O)(=O)c3ccc(C)cc3C)CC2)cc1	-3.4	1.4%	4.47µM*	0.3%
SMILES	IL2 activator	Vif-APOBEC3F blk	PKM2 act	Vif-A3G inh
O=C(CCCCCBr)N1CCC(CC2CC(c3ccc(Cl)cc3)=NO2)(C(=O)NCC2CCCCC2)CC1 (stereo unspecified)	63.4*	6.6%	0.2%	1.4%
N=C1S/C(=C\c2ccc(-c3cccc(Cl)c3)o2)C(=O)N1c1nccs1	-0.4	25.1µM*	u	-3.9%
COc1ccc2c(CC(=O)N3CCN(S(=O)(=O)c4ccc(F)cc4)CC3)coc2c1	-0.2	-0.3%	x	0.1%
CN(C)c1ccc(/C=C/c2ccnc3c(Cl)cccc23)cc1	x	x	x	3.55µM*
O=C(c1ccc(CN2CCOCC2)cc1)N1CCN(c2cccc(Cl)c2)CC1	-0.5	-6.5%	-2.1%	-10.2%
CC(=O)NC(c1ccc(F)c(F)c1)c1nc(-c2ccncc2)cs1 (stereo unspecified)	-0.2	x	x	-0.5%
Cn1cc(/C=C2\SC(=S)N(NC(=O)c3cccc(Cl)c3)C2=O)c2ccccc21	13.5	7.94µM*	0.5%	u
CN(CCC#N)c1ccc(/C=C(\C#N)c2ccccn2)cc1	-0.7	-3.1%	-23.9%	-0.6%
Nc1ccc2nc3c(=O)n(C4CCCCC4)c(=O)[nH]c3nc2c1	1.7	12.6µM*	1.0%	u
Cc1ccc(S(=O)(=O)N2CCN(C(=O)Cc3ccc4c(c3)OCCO4)CC2)cc1C	-4.0	1.5%	3.16µM*	-4.9%
O=c1c2ccccc2[nH]c(=S)n1Cc1cccnc1	-1.2	2.2%	25.1µM*	0.6%
CN(C)c1ccc(/C=C/c2ccnc3ccccc23)cc1Br	x	x	x	-20.2%
O=C(CCCCCBr)N1CCC(CC2CC(c3cccc(Br)c3)=NO2)(C(=O)NCC2CCCCC2)CC1 (stereo unspecified)	-1.6	-7.0%	0.8%	-6.4%
COc1ccc2c(CC(=O)N3CCN(S(=O)(=O)c4cccs4)CC3)coc2c1	-1.8	-1.3%	22.4µM*	-0.5%
Cc1cc(OC(C)C(=O)N(Cc2ccco2)Cc2ccccc2F)cc(C)c1Cl (stereo unspecified)	x	0.2%	x	4.6%
COCCn1c(-c2ccccc2)c(C)n2c3c(=O)n(C)c(=O)n(C)c3nc12	x	2.2%	x	0.7%
C=CCNC(=S)N/N=C(\C)c1ccc(OC)cc1	-4.4	10µM*	11.3%	1.4%
S=C(Nc1cccc2ccccc12)NN1CCCCCC1	-0.7	22.4µM*	x	0.0%
CC[N+](C)(C)c1ccc(/C=C/c2ccnc3ccccc23)cc1	x	x	x	5.9%
Cc1ccc2c(/C=C/c3c[nH]c4ccccc34)ccnc2c1C	x	x	x	11.2µM*
COc1ccc2c(c1)cc(CNc1ccc(OC)c(OC)c1)c(=O)n2CC(=O)Nc1ccc(F)cc1	x	-0.4%	x	-6.1%
Brc1ccc[n+](CCc2ccccc2)c1	x	x	x	2.5%
O=C1CC(c2ccco2)CC2=C1C(c1ccccc1)n1nc(C(F)(F)F)nc1N2 (stereo unspecified)	2.8	-3.1%	4.47µM*	-13.7%
O=C(Cc1ccc2c(c1)OCCO2)N1CCN(S(=O)(=O)c2cccc(Cl)c2Cl)CC1	0.5	2.8%	2.82µM*	-1.6%
Cc1ccc(-c2cn3cccnc3n2)cc1NC(=O)C(C)(C)Oc1ccc(Cl)cc1	x	-0.4%	x	-1.9%
CCC(C(=O)N1CCN(c2cc(Cl)ccc2C)CC1)n1nc(C)n2c(cc3occc32)c1=O (stereo unspecified)	x	-5.6%	x	-12.7%
COc1cccc(C=C(C#N)C(=O)c2ccccc2)c1	0.7	x	x	-6.1%
CN1C(=O)c2cccc(NCCCCCCN3C(=O)c4ccccc4C3=O)c2C1=O	-1.1	0.9%	-0.3%	-0.6%
COc1cc(/C=C2\C(=N)N3N=CSC3=NC2=O)cc(Br)c1OC(=O)c1ccco1	3.6	22.4µM*	-33.2%	u
